Most compounds without a hit are left out; they make up all but 7.5% or so of the library.
ELG1 genotoxic: qHTS screen for small molecules that induce genotoxicity in human embryonic kidney (HEK293T) cells expressing luciferase-tagged ELG1 | AID 504466, 2011 | actives 1.3% (n = 330,000) | HEK293T ELG1-luciferase reporter, luminescence, 16 h | Potency, µM (doses to about 46 µM), inactives show top-dose activity change, positive = activation, usual class: activators; further: % of control where 0% means no effect; nearly all actives have a fitted effect of over 60% in size
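HEK293T cells expressing luciferase-tagged ELG1 were treated with compound or DMSO for 16 hr at 37°C. Luciferase activity was then read after 30 min with ONE-Glo at room temperature; rising signal flags genetic stress.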
NPC1 promoter act: qHTS Assay for NPC1 Promoter Activators. Huh7 NPC1 promoter luciferase reporter, 24 h. Potency, µM (top dose mostly 9.22 µM), for the others: top-dose activation, hits mostly activators. actives 2.4% (n = 320,000); further: % of control where 0% means no effect; nearly all actives have a fitted effect of over 60% in size
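Stable NPC1-promoter luciferase Huh7 line; cpd (DMSO) 24 h, 37 °C, 5% CO2; Amplite luciferase reagent 10 min RT; luminescence readout. qHTS format.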
SMN2 splice enh: qHTS Assay for Enhancers of SMN2 Splice Variant Expression | HEK293 SMN2-luciferase splicing reporter, luminescence, 30-36 h | Potency, µM (titrated, usually from 46.1 µM), for the others: at the highest dose activity change, positive = activation, usual class: activators | actives 2.8% (n = 210,000) | AID 1458, 2008; further: % of control where 0% means no effect; nearly all actives have a fitted effect of over 55% in size
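qHTS luciferase splicing reporter: luminescence rises when SMN2 exon 7 is included in transfected HEK293 cells. Compound exposure lasted 30-36 h at 37C, with 4.5 mM final sodium butyrate as control, followed by a ONE-Glo read.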
Rab9 promoter act: qHTS Assay for Rab9 Promoter Activators; Huh7 Rab9 promoter-luciferase reporter, luminescence, 24 h; Potency, µM (titrated, usually from 9.22 µM), for the others: at the top dose activation, negative = inhibition, hits mostly activators; actives 2.8% (n = 320,000); further: % of control where 0% means no effect; nearly all actives have a fitted effect of over 60% in size
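Steps: seed 1500 Huh7 Rab9-luc cells per well, rest 2 h at 37 °C; add compound in DMSO; incubate 24 h; add luciferase reagent, 10 min ambient; read luminescence.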
FLuc modulator: qHTS profiling assay for firefly luciferase inhibitor/activator using purifed enzyme and Km concentrations of substrates (counterscreen for miR-21 project); Luciferin 4-monooxygenase (Photinus pyralis), P08659; purified FLuc, Km substrates, luminescence inhibition; Potency, µM (top dose mostly 57.5 µM), without a hit: at the highest dose activity change, negative = inhibition, actives largely listed as inhibitors; actives 6.9% (n = 360,000); AID 588342, 2011;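 further: plate controls were vehicle for no effect and reference inhibitor for full effect; nearly all actives have a fitted effect of over 55% in size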
Target sequence (P08659 whole entry, looked up): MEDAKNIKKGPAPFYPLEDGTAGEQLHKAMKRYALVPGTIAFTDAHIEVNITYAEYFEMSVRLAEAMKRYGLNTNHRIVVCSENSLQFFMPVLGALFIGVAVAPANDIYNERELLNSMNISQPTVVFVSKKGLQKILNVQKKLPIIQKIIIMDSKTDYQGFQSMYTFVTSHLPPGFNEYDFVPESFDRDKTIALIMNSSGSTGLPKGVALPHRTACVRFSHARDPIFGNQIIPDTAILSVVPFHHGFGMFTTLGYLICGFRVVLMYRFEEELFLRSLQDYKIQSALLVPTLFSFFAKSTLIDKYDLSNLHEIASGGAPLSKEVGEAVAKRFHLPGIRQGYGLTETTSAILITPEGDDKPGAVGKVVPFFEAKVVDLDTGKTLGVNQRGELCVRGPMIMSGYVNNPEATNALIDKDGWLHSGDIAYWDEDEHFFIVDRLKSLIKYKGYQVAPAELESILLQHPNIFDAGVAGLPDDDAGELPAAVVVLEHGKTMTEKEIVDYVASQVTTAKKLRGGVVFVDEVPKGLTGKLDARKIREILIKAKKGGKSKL
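Purified P. pyralis luciferase (10nM final) with 10uM D-luciferin and 10uM ATP (Km levels) in 50mM Tris acetate pH 7.5, 10mM Mg acetate, 0.01% Tween-20, 0.05% BSA; qHTS 6-point titration, ~60 µM downward; luminescence read.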
KinaseGlo FLuc: Counterscreen for Luciferase (Kinase-Glo TM) Inhibition. Potency, µM (highest dose often 38.3 µM), for inactives: at the highest dose activity change, negative = inhibition, actives largely listed as inhibitors. AID 1379, 2008. Luciferin 4-monooxygenase (Photuris pensylvanica), Q27757. Kinase-Glo luciferase, ATP luminescence, 8 min. actives 0.28% (n = 200,000); further: on the % scale 0 is the no-effect control and ±100 the full control effect; nearly all actives have a fitted effect of over 60% in size
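Light output from Kinase-Glo luciferase with luciferin and 10 uM ATP in 50 mM imidazole pH 7.2, KCl, MgCl2, Tween 20, BSA; compound pin-delivered, 8-min ambient incubation, then luminescence read.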
Active calls of the source: *; [ ] = dose if it differs, or a comment. The call rests on the fitted dose curve; in most records, active means well fitted curve in the direction sought with a large enough effect; inconclusive means small, poorly fitted or top-dose-only effect, or another doubt; inactive means no such curve, though single readings can be large; an effect the other way counts as inactive or inconclusive. Potency means the concentration at half of the fitted maximal effect.

`CSCCC(NC(=O)c1ccco1)C(=O)NCCc1ccc(Cl)cc1` (stereo not drawn) gave ELG1 genotoxic -1%.
For Cc1c(NC(=S)NC(=O)c2cccc(Cl)c2)c(=O)n(-c2ccccc2)n1C the results were ELG1 genotoxic 0%, NPC1 promoter act -2%, Rab9 promoter act 7% and FLuc modulator 1%.
COc1ccc(NC(=O)c2ccccc2NC(=O)c2ccco2)c(OC)c1 was read as ELG1 genotoxic -7%, NPC1 promoter act 8%, SMN2 splice enh -8%, Rab9 promoter act 3%, FLuc modulator 19µM* and KinaseGlo FLuc -9%.
CC1CCCCN1c1nc(-c2ccncc2)nc2ccccc12 (stereo not drawn) was read as ELG1 genotoxic -7%, NPC1 promoter act -4%, SMN2 splice enh 15%, Rab9 promoter act -5%, FLuc modulator 0% and KinaseGlo FLuc 3%.
`Cc1ccc2nc(NC(=O)c3cccc(-c4cc5ccccc5oc4=O)c3)sc2c1` gave ELG1 genotoxic inconclusive, NPC1 promoter act inconclusive, SMN2 splice enh 0%, Rab9 promoter act inconclusive, FLuc modulator 21µM* and KinaseGlo FLuc -1%.
Screening CC1CCN(CCc2nc3cc(NC(=O)Nc4ccccc4)ccc3n2C)CC1 returned ELG1 genotoxic inconclusive, NPC1 promoter act inconclusive, SMN2 splice enh 23%, Rab9 promoter act inconclusive, FLuc modulator 17µM* and KinaseGlo FLuc -4%.
Screening CC(C)Cc1cc(C(=O)Nc2sc3c(c2C#N)CCC3)no1 returned ELG1 genotoxic 0%, NPC1 promoter act 1%, SMN2 splice enh -6%, Rab9 promoter act 7%, FLuc modulator inconclusive and KinaseGlo FLuc -4%.
`Cn1nc(C(=O)NCc2cccs2)c2ccccc2c1=O` gave ELG1 genotoxic 17%, NPC1 promoter act -1%, SMN2 splice enh -5%, Rab9 promoter act -1%, FLuc modulator -3% and KinaseGlo FLuc 1%.
Screening O=C(/C=C/Nc1ccc(F)cc1)c1ccco1 returned ELG1 genotoxic 2.1µM*, NPC1 promoter act 4µM*, SMN2 splice enh 16µM*, Rab9 promoter act 2.8µM*, FLuc modulator 0.95µM* and KinaseGlo FLuc inconclusive.
O=C(COC(=O)c1cccc(NC(=O)c2ccco2)c1)c1ccc(Br)cc1 was read as ELG1 genotoxic 10%, NPC1 promoter act inconclusive, SMN2 splice enh 13%, Rab9 promoter act inconclusive, FLuc modulator 1.7µM* and KinaseGlo FLuc -3%.
For CCn1nnc(NC(=O)c2ccc(C(C)(C)C)cc2)n1 the results were ELG1 genotoxic inconclusive, NPC1 promoter act 2.2µM*, Rab9 promoter act 1.3µM*, FLuc modulator 3.4µM* and KinaseGlo FLuc -5%.
Screening Cc1cccc(C(=O)NC2CCN(S(=O)(=O)c3ccc(F)cc3)CC2)c1 returned ELG1 genotoxic 1%, NPC1 promoter act -4%, Rab9 promoter act 4% and FLuc modulator -4%.
`O=C(O)Cn1c(SCc2ccccc2)nc2ccccc21` gave ELG1 genotoxic 7%, NPC1 promoter act -1%, SMN2 splice enh -3%, Rab9 promoter act 4%, FLuc modulator inconclusive and KinaseGlo FLuc 1%.
For CC(=O)N[C@@H](C)c1nc2ccccc2n1CCCN1CCN(c2nc(-c3ccc(C)cc3)cs2)CC1 the results were ELG1 genotoxic -4%, NPC1 promoter act -4%, Rab9 promoter act -7% and FLuc modulator -8%.
Screening C=C(C)Cn1c(SCC(=O)N/N=C/c2cccc(O)c2)nc2ccccc2c1=O returned ELG1 genotoxic -2%, NPC1 promoter act 0%, SMN2 splice enh 7%, Rab9 promoter act 1%, FLuc modulator 2% and KinaseGlo FLuc 1%.
For COC(=O)c1cn[nH]c1NC(=S)Nc1ccccc1C the results were ELG1 genotoxic inconclusive, NPC1 promoter act inconclusive, SMN2 splice enh 4%, Rab9 promoter act 3.5µM*, FLuc modulator 7.6µM* and KinaseGlo FLuc 0%.
For O=[N+]([O-])c1ccc2c(c1)Cc1cc(N=Cc3ccc4c(c3)OCO4)ccc1-2 the results were SMN2 splice enh -5%[9.22 µM] and KinaseGlo FLuc 3%[7.66 µM].
`CC1CCC(NC(=O)Nc2cccs2)CC1` (stereo not drawn) gave ELG1 genotoxic inconclusive, NPC1 promoter act 3%, SMN2 splice enh 18%, Rab9 promoter act inconclusive, FLuc modulator 15µM* and KinaseGlo FLuc 0%.
For O=S1(=O)N=C(Nc2ccc(N3CCOCC3)cc2)c2ccccc21 the results were ELG1 genotoxic 2%, NPC1 promoter act 7%, SMN2 splice enh inconclusive, Rab9 promoter act 7%, FLuc modulator 13µM* and KinaseGlo FLuc 0%.
`Cc1nnc(NC(=O)c2ccc3ccccc3c2)s1` gave ELG1 genotoxic 4.6µM*, NPC1 promoter act 1.8µM*, Rab9 promoter act 1.4µM* and FLuc modulator 11µM*.
For COc1ccc(NC(=O)COc2coc(CN3c4ccccc4CC3C)cc2=O)cc1 (stereo not drawn) the results were ELG1 genotoxic 3%, NPC1 promoter act 0%, Rab9 promoter act -3% and FLuc modulator 2%.
COc1cccc(NC2=Nc3cccc4cccc2c34)c1 was read as ELG1 genotoxic 4%, NPC1 promoter act -3%, SMN2 splice enh 14%, Rab9 promoter act -3%, FLuc modulator 12µM* and KinaseGlo FLuc -1%.
`COc1cccc(CN2c3ccccc3-c3nc(SCC(=O)Nc4cccc(C)c4)ncc3S2(=O)=O)c1` gave SMN2 splice enh -2% and FLuc modulator -8%.
Screening CSC(=S)N/N=C/c1ccc(N(C)C)cc1 returned ELG1 genotoxic inconclusive, NPC1 promoter act 11%, SMN2 splice enh 28%, Rab9 promoter act 23%, FLuc modulator 2.7µM* and KinaseGlo FLuc 1%.
`COc1ccc(CCNC(=O)c2ccc(Cl)cc2)cc1` gave ELG1 genotoxic 1%, NPC1 promoter act 0%, SMN2 splice enh -20%, Rab9 promoter act -2%, FLuc modulator -17% and KinaseGlo FLuc -1%.
For O=C(O)c1cccc(-n2c(O)c(C=C3N=c4ccccc4=N3)sc2=S)c1 the results were ELG1 genotoxic -9%, NPC1 promoter act -7%, Rab9 promoter act -4% and FLuc modulator 13µM*.
For COc1ccc(/C=C2\SC(N)=NC2=O)cc1 the results were ELG1 genotoxic 4%, NPC1 promoter act 2%, Rab9 promoter act 25% and FLuc modulator 15µM*.
`Cc1ccc(C2=NNC(C(O)C(O)C(O)CO)S2)cc1` (stereo not drawn) gave ELG1 genotoxic inconclusive, NPC1 promoter act 18%, SMN2 splice enh -16%, Rab9 promoter act 24%, FLuc modulator 15µM* and KinaseGlo FLuc -1%.
